# Test results as given in PubChem BioAssay (NCATS).
# Unmarked numbers belong to inactive results. Inconclusive results are not listed. A call without a number means that no potency is given here. Active and inactive are the calls of the source. Unless noted, calls follow the shape of the dose curve; as a rule, active = well fitted curve in the direction sought with a large enough effect; inconclusive = small, poorly fitted or top-dose-only effect, or another doubt; inactive = no such curve, though single readings can be large; an effect the other way counts as inactive or inconclusive.
# Tests used:
# [1] = biological target: Nuclear receptor subfamily 1 group I member 2 (Rattus norvegicus) (UniProt Q9R1A7); test: qHTS assay for small molecule activators of the rat pregnane X receptor (rPXR) signaling pathway (AID 651751; call rule not given here); conditions: rPXR reporter cells, luciferase (One-Glo), 24 h
# TAB109 = test: qHTS profiling for inhibitors of Plasmodium falciparum proliferation (AID 504749); also: nearly all actives have a fitted effect of over 60% in size; also: potency is read from the fitted curve at half-maximal effect; conditions: P. falciparum in erythrocytes, SYBR Green DNA, 72 h; series mostly up to 28.7 µM
# Summary of the method: (§1)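 Parasite proliferation within erythrocytes, 72 h exposure. Endpoint: SYBR Green I fluorescence after overnight lysis at room temperature. Controls: 0.29 uM artemisinin, DMSO.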
# TAB113 = test: as above; conditions: P. falciparum in erythrocytes, SYBR Green DNA, 72 h; series mostly up to 28.7 µM
# Summary of the method: as §1
# TAB165 = test: as above; conditions: P. falciparum in erythrocytes, SYBR Green DNA, 72 h; series mostly up to 28.7 µM
# Summary of the method: as §1
# W2 = test: as above; conditions: P. falciparum in erythrocytes, SYBR Green DNA, 72 h; series mostly up to 28.7 µM
# Summary of the method: as §1
# [2] = qHTS assay for small molecule activators of the human pregnane X receptor (PXR) signaling pathway (AID 720659; call rule not given here); conditions: DPX-2 HepG2 CYP3A4-luciferase, 24 h; series mostly up to 92.3 µM
# [3] = qHTS assay to identify inhibitors of the type 1 interferon - major histocompatibility complex class I in skeletal muscle: Counter screen cell viability and HiBit confirmation (AID 1347412); conditions: iHSKM muscle cells + IFN-b, HiBiT or CellTiter-Glo, 24 h; for activity change, negative = inhibition: at 45.9 µM (top of the series); also: potency is read from the fitted curve at half-maximal effect; as to all read-outs here: nearly all actives have a fitted effect of over 60% in size
# Summary of the method: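 After 24 h with human IFN-beta (4 ng/ml) and compound titrations (top 46 uM final, 1:3, 12 points), HLA-B HiBit myoblasts were lysed for either Nano-Glo HiBiT luminescence or CellTiter Glo viability on paired plates.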
# Nuclear receptor subfamily 1 group I member 2 (Rattus norvegicus), sequence (Q9R1A7 whole entry, looked up): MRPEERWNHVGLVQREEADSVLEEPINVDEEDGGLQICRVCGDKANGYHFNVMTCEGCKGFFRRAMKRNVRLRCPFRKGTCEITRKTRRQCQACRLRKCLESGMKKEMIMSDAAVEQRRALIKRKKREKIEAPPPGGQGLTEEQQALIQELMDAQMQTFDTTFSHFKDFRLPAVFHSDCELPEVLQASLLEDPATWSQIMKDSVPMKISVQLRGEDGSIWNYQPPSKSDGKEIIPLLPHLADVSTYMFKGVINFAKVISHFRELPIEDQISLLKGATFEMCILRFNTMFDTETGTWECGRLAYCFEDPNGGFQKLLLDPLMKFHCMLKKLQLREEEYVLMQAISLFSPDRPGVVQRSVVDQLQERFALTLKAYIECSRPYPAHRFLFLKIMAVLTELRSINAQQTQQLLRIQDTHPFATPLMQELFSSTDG
compound,measurement,setting,value
CCCc1c(OCCCOc2ccc(OCC(=O)O)cc2)ccc(C(C)=O)c1O,max response,[1],-1.22%
CCCCCCCCCCCCCCCCCCOC[C@H](COP(=O)([O-])OCC[N+](C)(C)C)OC,Potency,TAB109,inactive
same,Potency,TAB113,inactive
same,Potency,TAB165,inactive
same,Potency,W2,inactive
CC(O)C(O)[C@H]1CNc2nc(N)[nH]c(=O)c2N1 (some centres not stated),Potency,TAB109,inactive
same,Potency,TAB113,inactive
same,Potency,TAB165,inactive
same,Potency,W2,inactive
CC(C)NC[C@H](O)COc1ccc(CC(N)=O)cc1,Potency,TAB109,inactive
same,Potency,TAB113,inactive
same,Potency,TAB165,inactive
same,Potency,W2,inactive
CCCc1c(-c2ccc(O)cc2)nn(-c2ccc(O)cc2)c1-c1ccc(O)cc1,max response,[1],-3.52%
same,outcome,[2],inactive
C=C1C(=O)O[C@@H]2[C@H]3O[C@]3(C)CCC=C(C)CC[C@@H]12,Potency,[3]; HiBiT,8.83 µM (active)
same,"activity change, negative = inhibition",[3]; Viability,52.5%
CCCCCCCCCCCCCCC[C@H](O)[C@H](N)CO,Potency,TAB109,inactive
same,Potency,TAB113,inactive
same,Potency,TAB165,inactive
same,Potency,W2,inactive
CC[n+]1c(/C=C/C=C2/N(C)c3ccccc3C2(C)C)sc2ccccc21,Potency,[3]; HiBiT,7.01 µM (active)
same,Potency,[3]; Viability,9.91 µM (active)
Brc1c(Br)c(Br)c2[nH]cnc2c1Br,Potency,[3]; HiBiT,14 µM (active)
same,"activity change, negative = inhibition",[3]; Viability,3.14%
O=C1Cc2c([nH]c3ccc(Br)cc23)-c2ccccc2N1,Potency,[3]; HiBiT,15.7 µM (active)
same,"activity change, negative = inhibition",[3]; Viability,-21.6%
CN1C2CCC1CC(OC(c1ccccc1)c1ccccc1)C2 (configuration not stated),Potency,TAB113,inactive
same,Potency,W2,1.51 µM (active)
c1ccc(C2CN3CCSC3=N2)cc1 (configuration not stated),Potency,TAB109,4.47 µM (active)
same,Potency,TAB113,11.2 µM (active)
same,Potency,TAB165,5.01 µM (active)
same,Potency,W2,1.51 µM (active)
C/C(=C\c1ccc(C(=O)O)cc1)c1ccc2c(c1)C(C)(C)CCC2(C)C,max response,[1],1.8%
NC(=O)c1ccccc1,max response,[1],-1.26%
same,outcome,[2],inactive
O=c1[nH]c2cc(Cl)ccc2c(O)c1-c1ccc(Oc2ccccc2)cc1,Potency,[3]; HiBiT,5.57 µM (active)
same,"activity change, negative = inhibition",[3]; Viability,-0.671%
CCCCCCCCCCCCCCSCC(=O)O,max response,[1],5.54%
same,outcome,[2],inactive
CC(=O)C(C)=O,max response,[1],-4.56%
same,outcome,[2],inactive
